The source of these data is PubChem BioAssay (Tox21).

Assay [1] can be described thus: A CellTox Green Cytotoxicity Assay to monitor cytotoxicity in HEK293 cells - 40 hour (AID 1224871). Further: nearly all actives have a fitted effect of over 45% in size. Further: potency means the concentration at half of the fitted maximal effect. An outline of the steps: (§1)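 Real-time, in one plate: 600 HEK293 cells/well with dead-cell DNA dye, pinned compound after 5 h, 37 C incubation over 40 h; viable cells give no appreciable fluorescence.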
The nature of assay [2]: qHTS RealTime-Glo MT Cell Viability Assay in HEK293 cells - 16 hour (AID 1224872). Further: nearly all actives have a fitted effect of over 50% in size. Further: potency means the concentration at half of the fitted maximal effect. An outline of the steps:
(§2)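 Tox21 10K qHTS, HEK293, 600 cells/well, RealTime-Glo reagent co-dispensed with cells; 5 h preincubation, compound by pintool, 37 C, luminescence at 0–40 h.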
(In general: Quantitative high-throughput screening tests each substance at several concentrations.)

A short description of assay [3]: qHTS RealTime-Glo MT Cell Viability Assay in HEK293 cells - 40 hour (AID 1224874). Further: nearly all actives have a fitted effect of over 50% in size. Further: potency means the concentration at half of the fitted maximal effect. Conditions: RealTime-Glo luminescence; max response: stronger effect = lower value. An outline of the steps: (§3)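 Kinetic, non-lysing viability readout. Seed HEK293 (600/well) with reagent, incubate 5 h at 37 C/5% CO2, pin 23 nL compound in DMSO, incubate at 37 C, read luminescence at 0, 8, 16, 24, 32, 40 h.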

Assay [4] in a line: A CellTox Green Cytotoxicity Assay to monitor cytotoxicity in HEK293 cells - 24 hour (AID 1224875). Further: series mostly up to about 77 µM; nearly all actives have a fitted effect of over 45% in size. An outline of the steps: as §1
Assay [5] is described as follows: A CellTox Green Cytotoxicity Assay to monitor cytotoxicity in HepG2 cells - 16 hour (AID 1224876). Further: nearly all actives have a fitted effect of over 45% in size. A digest of the protocol: (§4)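 Cytotoxicity was tracked as dead-cell DNA fluorescence in HepG2 cells treated with test compounds at 37 C; each time-point value comes from one kinetic series spanning 0, 8, 16, 24, 32 and 40 h.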
The nature of assay [6]: qHTS RealTime-Glo MT Cell Viability Assay in HepG2 cells - 32 hour (AID 1224877). Further: nearly all actives have a fitted effect of over 55% in size. Further: potency means the concentration at half of the fitted maximal effect. A digest of the protocol: (§5)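 Cells + NanoLuc/prosubstrate dispensed (600 cells/well) → 5 h at 37 C/5% CO2 → compounds in DMSO transferred → 40 h incubation at 37 C, luminescence read at 0, 8, 16, 24, 32, 40 h.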
Assay [7] is described as follows: A CellTox Green Cytotoxicity Assay to monitor cytotoxicity in HepG2 cells - 24 hour (AID 1224878). Further: nearly all actives have a fitted effect of over 45% in size. An outline of the steps:
as §4

A short description of assay [8]: A CellTox Green Cytotoxicity Assay to monitor cytotoxicity in HepG2 cells - 40 hour (AID 1224879). Further: nearly all actives have a fitted effect of over 40% in size. An outline of the steps:
as §4

Assay [9] in a line: qHTS RealTime-Glo MT Cell Viability Assay in HEK293 cells - 0 hour (AID 1224880). An outline of the steps: as §3
Assay [10] can be described thus: A CellTox Green Cytotoxicity Assay to monitor cytotoxicity in HEK293 cells - 32 hour (AID 1224881). Further: nearly all actives have a fitted effect of over 40% in size. An outline of the steps: as §1
Assay [11] in a line: A CellTox Green Cytotoxicity Assay to monitor cytotoxicity in HepG2 cells - 32 hour (AID 1224883). Further: nearly all actives have a fitted effect of over 50% in size. A digest of the protocol: as §4
Assay [12] in a line: A CellTox Green Cytotoxicity Assay to monitor cytotoxicity in HEK293 cells - 8 hour (AID 1224884). Further: nearly all actives have a fitted effect of over 35% in size. An outline of the steps:
as §1

A short description of assay [13]: qHTS RealTime-Glo MT Cell Viability Assay in HepG2 cells - 16 hour (AID 1224885). Further: nearly all actives have a fitted effect of over 50% in size. Further: potency means the concentration at half of the fitted maximal effect. A digest of the protocol: as §5
Assay [14] is described as follows: qHTS RealTime-Glo MT Cell Viability Assay in HEK293 cells - 24 hour (AID 1224886). Further: nearly all actives have a fitted effect of over 50% in size. Further: potency means the concentration at half of the fitted maximal effect. An outline of the steps: as §2
Assay [15] can be described thus: A CellTox Green Cytotoxicity Assay to monitor cytotoxicity in HEK293 cells - 16 hour (AID 1224888). Further: nearly all actives have a fitted effect of over 35% in size. An outline of the steps: as §1
Assay [16] is described as follows: qHTS RealTime-Glo MT Cell Viability Assay in HepG2 cells - 0 hour (AID 1224889). Further: nearly all actives have a fitted effect of over 50% in size. Further: potency means the concentration at half of the fitted maximal effect. A digest of the protocol: as §5
Assay [17] is described as follows: A CellTox Green Cytotoxicity Assay to monitor cytotoxicity in HepG2 cells - 8 hour (AID 1224890). Further: nearly all actives have a fitted effect of over 45% in size. A digest of the protocol: as §4
Assay [18] in a line: qHTS RealTime-Glo MT Cell Viability Assay in HepG2 cells - 8 hour (AID 1224873). Further: nearly all actives have a fitted effect of over 55% in size. An outline of the steps:
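HepG2 cells mixed with RealTime-Glo MT reagents (NanoLuc plus cell-permeant prosubstrate) were seeded at 600 cells/well, incubated 5 h at 37 C/5% CO2, then pinned with compounds in DMSO; nonlytic luminescence tracked viability during 40 h treatment.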

The nature of assay [19]: A CellTox Green Cytotoxicity Assay to monitor cytotoxicity in HepG2 cells - 0 hour (AID 1224882). Further: nearly all actives have a fitted effect of over 35% in size. A digest of the protocol: as §4
Assay [20] is described as follows: qHTS RealTime-Glo MT Cell Viability Assay in HEK293 cells - 8 hour (AID 1224887). Further: nearly all actives have a fitted effect of over 50% in size. Further: potency means the concentration at half of the fitted maximal effect. An outline of the steps: as §3

A number with no mark means an inactive call. Records with an inconclusive call do not appear. Activity calls are given as the source filed them. The call rests on the fitted dose curve; in most records, active means well fitted curve in the direction sought with a large enough effect in the repeat runs; inconclusive means weak or mixed curves; inactive means no such curve, though single readings can be large; an effect the other way counts as inactive or inconclusive.
On the % scale 0 is the no-effect control and ±100 the full control effect.

For `CC(C)CC(=O)C1C(=O)c2ccccc2C1=O`, the Potency entry in assay [1], in assay [2], in assay [4], in [5], in assay [6] and in assay [7] was “inactive” throughout. The Potency result in assay [8], in assay [9], in assay [10], in assay [11], in assay [12] and in assay [13] was “inactive” throughout. Also, the Potency entry in [14], in assay [15], in assay [16] and in assay [17] was “inactive” each time. The max response in assay [3] was 0.634%.
As for `C[C@@H]1C[C@H]2[C@@H]3CCC4=CC(=O)C=C[C@]4(C)[C@@]3(F)[C@@H](O)C[C@]2(C)[C@@]1(O)C(=O)COC(=O)c1ccncc1`, the Potency entry in [1], in assay [2], in assay [18], in assay [4], in [5] and in assay [6] was “inactive” in each case. Also, the Potency result in assay [7], in [8], in assay [10], in [19], in assay [11] and in [12] was “inactive” in each case. Further, the Potency result in [13], in [14], in [20], in [15] and in [17] was “inactive” each time. For the same molecule, in assay [16], the Potency was 1.07 µM (active).
Regarding `CCN(CC)CCNc1ccc(CNC=O)c2sc3ccc(OC)cc3c(=O)c12`, the Potency in assay [1] was 19.5 µM (active); in [2], 27.5 µM (active); in assay [3], 8.71 µM (active); in assay [6], 19.5 µM (active); in assay [13], 21.9 µM (active); in assay [14], 19.5 µM (active). For the same molecule, the Potency in [20] was 34.7 µM (active). Moreover, the Potency result in assay [4], in assay [5], in [7], in assay [9], in assay [10] and in assay [19] was “inactive” throughout. Moreover, the Potency result in [12], in assay [15] and in assay [17] was “inactive” throughout.
Consider `COc1ccc(C(=O)Nc2nc3ccccc3c(NCc3ccccc3)c2C#N)cc1`, for which the Potency result in [1], in assay [2], in assay [4], in [5], in assay [7] and in assay [8] was “inactive” in each case. The Potency result in assay [9], in [10], in [19], in [11], in assay [12] and in assay [14] was “inactive” in each case. For the same molecule, the Potency entry in assay [20], in assay [15], in assay [16] and in assay [17] was “inactive” each time. For the same molecule, the max response in assay [3] was -18.2%.
Consider `C=CCOC(=O)CCC1CCCCC1`, for which the Potency result in assay [1], in assay [2], in [18], in assay [4], in assay [5] and in assay [6] was “inactive” throughout. Moreover, the Potency entry in [7], in [8], in assay [9], in assay [10], in assay [19] and in [11] was “inactive” each time. For the same molecule, the Potency entry in assay [13], in assay [14], in [20], in assay [15], in assay [16] and in [17] was “inactive” in each case.
`C[N+]1(CC2COC(c3ccccc3)(C3CCCCC3)O2)CCCCC1` (stereo unspecified): the Potency result in assay [1], in assay [2], in assay [4], in assay [5], in assay [7] and in assay [8] was “inactive” in each case. Also, the Potency result in assay [10], in [19], in [11], in assay [12], in assay [13] and in [20] was “inactive” each time. Moreover, the Potency entry in assay [15], in [16] and in assay [17] was “inactive” in each case.
In the case of `CC(=O)[O][Al]`, the Potency result in assay [1], in [2], in [4], in [5], in assay [6] and in [7] was “inactive” each time. Further, the Potency entry in assay [8], in assay [10], in assay [19], in assay [11], in [12] and in [13] was “inactive” throughout. For the same molecule, the Potency result in assay [14], in [20], in [15], in assay [16] and in assay [17] was “inactive” each time.
For `CC(COCCO)OCCO` (stereo unspecified), the Potency result in assay [1], in [2], in assay [4], in assay [5], in assay [6] and in assay [7] was “inactive” throughout. Further, the Potency entry in assay [8], in assay [9], in assay [10], in assay [19], in [11] and in assay [12] was “inactive” throughout. Besides, the Potency result in assay [13], in assay [14], in [20], in assay [15], in [16] and in assay [17] was “inactive” each time.
As for `Brc1c2ccccc2cc2ccccc12`, the Potency result in [1], in assay [18], in [4], in assay [5], in [6] and in assay [7] was “inactive” each time. For the same molecule, the Potency entry in assay [8], in [9], in assay [10], in assay [19], in [11] and in assay [12] was “inactive” throughout. The Potency result in [13], in assay [15], in [16] and in [17] was “inactive” in each case. In addition, the max response in assay [3] was -17.1%.
Regarding `CCOC(=O)C(O)c1ccccc1` (stereo unspecified), the Potency result in [1], in assay [18], in [4], in assay [5], in assay [6] and in [7] was “inactive” throughout. Further, the Potency result in assay [8], in assay [10], in assay [19], in [11], in [12] and in assay [13] was “inactive” in each case. Also, the Potency entry in assay [14], in assay [20], in assay [15], in assay [16] and in assay [17] was “inactive” each time. In [3], the max response was 4.49%.
